Screens deposited in PubChem by National Center for Advancing Translational Sciences (NCATS).
VDR inh = Inhibitors of the vitamin D receptor (VDR): qHTS | Vitamin D3 receptor (Homo sapiens), P11473 | VDR-SRC2-3 peptide fluorescence polarization, 2 h | Potency, µM, for inactives: max response, negative = inhibition, usual class: inhibitors | actives 0.93% (n = 400,000) | AID 504847, 2011; note: potency is the fitted concentration of half-maximal effect; % is set by controls: 0 for no effect and ±100 for the full control effect
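FP read-out; VDR + SRC2-3 coactivator peptide; 23 nl compound by pintool; 2 h RT incubation; reagents held at 4 deg C, protected from light.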
TrxR1 substrate = qHTS Assay for Substrates of Mammalian Selenoprotein Thioredoxin Reductase 1 (TrxR1): qHTS; Thioredoxin reductase 1, cytoplasmic (Rattus norvegicus), O89049; purified TrxR1 substrate turnover, NADPH consumption readout; Potency, µM (highest dose often 114 µM), without a hit: at the top dose activity change, negative = substrate turnover; actives 0.01% (n = 390,000); note: potency is the fitted concentration of half-maximal effect; % is set by controls: 0 for no effect and ±100 for the full control effect; nearly all actives have a fitted effect of over 50% in size
Target sequence (O89049 whole entry, looked up): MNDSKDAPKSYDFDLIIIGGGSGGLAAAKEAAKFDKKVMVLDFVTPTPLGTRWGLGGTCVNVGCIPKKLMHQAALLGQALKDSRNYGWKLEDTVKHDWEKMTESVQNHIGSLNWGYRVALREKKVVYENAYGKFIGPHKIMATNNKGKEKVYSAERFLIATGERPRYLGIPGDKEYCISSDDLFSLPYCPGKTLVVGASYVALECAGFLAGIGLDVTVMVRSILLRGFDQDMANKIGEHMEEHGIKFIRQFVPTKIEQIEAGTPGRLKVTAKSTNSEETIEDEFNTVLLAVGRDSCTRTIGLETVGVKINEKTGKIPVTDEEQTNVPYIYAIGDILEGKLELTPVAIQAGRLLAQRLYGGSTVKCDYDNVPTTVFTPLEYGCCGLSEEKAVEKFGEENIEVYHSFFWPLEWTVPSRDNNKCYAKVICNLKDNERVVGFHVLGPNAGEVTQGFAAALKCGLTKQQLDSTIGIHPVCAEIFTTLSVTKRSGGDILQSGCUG
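Rat TrxR1, dispensed at 90 nM, was prereduced with 400 uM NADPH (final) for 5 min at ~22 deg C, then incubated with compound 15 min before 400 uM selenite. A first-read NADPH fluorescence drop versus no-compound background flagged substrates.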
PLK1 PBD inh = qHTS for Inhibitors of PLK1-PDB (polo-like kinase 1 - polo-box domain): Primary Screen. AID 720504, 2013. actives 2.8% (n = 360,000). Plk1 PBD binding of FITC phosphopeptide, fluorescence polarization. Potency, µM, for the others: max response, negative = inhibition, hits mostly inhibitors; note: potency is the fitted concentration of half-maximal effect; series mostly up to about 57 µM; % is set by controls: 0 for no effect and ±100 for the full control effect; nearly all actives have a fitted effect of over 65% in size
Sfp PPTase inh = qHTS Assay for Inhibitors of Bacillus subtilis Sfp phosphopantetheinyl transferase (PPTase); 4'-phosphopantetheinyl transferase ffp (Bacillus subtilis), Q9F4F7; AID 1490, 2009; Biochemical Sfp PPTase activity, qHTS; Potency, µM, for inactives: largest response in the series, negative = inhibition, usual class: inhibitors; actives 3.5% (n = 310,000);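 note: the enzyme is Sfp with the accession as filed and its product quenches rhodamine fluorescence; potency is the fitted concentration of half-maximal effect; 0% = enzyme reaction without inhibitor and -100% = no enzyme wells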
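Step 1, compound plus 15 nM Sfp-PPTase, 15 min, room temperature. Step 2, add rhodamine-CoA (5 uM) and BHQ-2-YbbR (12.5 uM). Step 3, read 525/598 nm fluorescence at 0 and 30 min.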
IDH1 R132H inh = qHTS for Inhibitors of mutant isocitrate dehydrogenase 1 (IDH1): qHTS | Isocitrate dehydrogenase [NADP] cytoplasmic (Homo sapiens), O75874 | IDH1-R132H enzyme, NADPH consumption, diaphorase/resazurin fluorescence | Potency, µM (top dose mostly 76.6 µM), for inactives: at the top dose activity change, negative = inhibition, hits mostly inhibitors | actives 0.093% (n = 390,000) | AID 602179, 2012; note: potency is the fitted concentration of half-maximal effect; % is set by controls: 0 for no effect and ±100 for the full control effect; nearly all actives have a fitted effect of over 65% in size
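IDH1-R132H (0.5 ug/mL) preincubated 30 min with compound, then NADPH (0.016 mM) and alpha-KG (2 mM) added; 80 min at RT, pH 7.5. Remaining NADPH coupled via diaphorase/resazurin to fluorescence (540/590 nm); concentration-response curves normalized to no-enzyme control.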
TrxR1 inh = qHTS Assay for Inhibitors of Mammalian Selenoprotein Thioredoxin Reductase 1 (TrxR1): qHTS | Thioredoxin reductase 1, cytoplasmic (Rattus norvegicus), O89049 | recombinant rTrxR1, NADPH fluorescence consumption, selenite substrate | Potency, µM (highest dose often 114 µM), for inactives: at the highest dose activity change, negative = inhibition, hits mostly inhibitors | actives 1% (n = 390,000); note: potency is the fitted concentration of half-maximal effect; % is set by controls: 0 for no effect and ±100 for the full control effect; nearly all actives have a fitted effect of over 65% in size
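Rat TrxR1 (90 nM in the dispensed reagent) was pre-reduced with 400 uM NADPH for 5 min at room temperature, then incubated with compound for 15 min. After 400 uM selenite was added, NADPH fluorescence (Ex 340/Em 450 nm) was followed for 8 min.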
USP1 UbRho = Inhibitors of USP1/UAF1: Hit Validation in Primary Assay | shares compounds with VDR inh | Ub-Rhodamine cleavage, fluorescence kinetic read | Potency, µM (highest dose often 114 µM), without a hit: at the highest dose activity change, negative = inhibition, actives largely listed as inhibitors | actives 50% (n = 50) | AID 540327, 2011
VDR confirm = qHTS for Inhibitors of the vitamin D receptor (VDR): Hit Validation in Primary Screen; actives 89% (n = 840); VDR-coactivator inhibition assay, qHTS confirmation; Potency, µM, hits mostly inhibitors; shares compounds with VDR inh; note: potency is the fitted concentration of half-maximal effect
VDR FP = qHTS for Inhibitors of the vitamin D receptor (VDR): Hit Validation using a Fluorescein Assay; shares compounds with VDR inh; VDR-coactivator binding, fluorescein fluorescence polarization; Potency, µM (doses to about 57.1 µM), for inactives: top-dose activity change, negative = inhibition, usual class: inhibitors; actives 48% (n = 840); note: potency is the fitted concentration of half-maximal effect
VDR bla = qHTS for Inhibitors of the vitamin D receptor (VDR): Hit Validation using a Beta-Lactamase Assay. shares compounds with VDR inh. VDR beta-lactamase reporter cells, FRET ratio; cells co-treated with VDR agonist LG190178. Potency, µM (top dose mostly 46.1 µM), for the others: top-dose activity change, negative = inhibition, actives largely listed as inhibitors. actives 23% (n = 840). AID 602202, 2012; note: potency is the fitted concentration of half-maximal effect; % is set by controls: 0 for no effect and ±100 for the full control effect
VDR viability = qHTS for Inhibitors of the vitamin D receptor (VDR): Hit Validation using a Cytotoxicity Assay; shares compounds with VDR inh; cytotoxicity counter-screen, cell viability, qHTS; Potency, µM (titrated, usually from 48.3 µM), without a hit: at the top dose activity change, negative = cytotoxicity, hits mostly cytotoxic; actives 18% (n = 840); AID 602204, 2012;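 note: potency is the fitted concentration of half-maximal effect; plate controls were DMSO for no effect and high-concentration cycloheximide for full effect; nearly all actives have a fitted effect of over 75% in size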
Active calls of the source: *; u = inconclusive; x = not tested or not shown; [ ] = remark or other dose. Hits are enriched below; roughly 5.2% of the tested compounds scored in any of these assays. Calls come from the whole dose curve; as a rule, active = well fitted curve in the direction sought with a large enough effect; inconclusive = small, poorly fitted or top-dose-only effect, or another doubt; inactive = no such curve, though single readings can be large; an effect the other way counts as inactive or inconclusive.

SMILES	VDR inh	TrxR1 substrate	PLK1 PBD inh	Sfp PPTase inh	IDH1 R132H inh	TrxR1 inh	VDR confirm	VDR FP	VDR bla	VDR viability	others
O=[N+]([O-])/C=C/c1cn(Cc2ccccc2)c2ccccc12	14.1µM*	-1.9%	u	u	u	-31.8%	11.9*	u	u	u
CCc1oc2ccccc2c1C(=O)CCN1CCCCC1	u	3.5%	11.9µM*	u	-0.2%	0.112µM*	7.08*	3.98µM*	-11.0%	1.7%
Cc1nc(N=Nc2ccc(C(=O)O)cc2)c(COP(=O)(O)O)c(C=O)c1O	-3.1%	23.6%[57.1 µM]	x	x	x	u	x	x	x	x	USP1 UbRho=5.91µM*
O=C(NC1(O)C(=O)c2ccccc2C1=O)c1c(Cl)cccc1Cl	u	-6.6%	-26.7%	13.4%	9.0%	11.2%[57.1 µM]	3.98*	3.98µM*	7.5%	-4.2%
O=C(/C=C/c1cccc([N+](=O)[O-])c1)c1cccs1	u	-0.7%	-29.1%	3.0%	2.5%	u	5.62*	7.94µM*	-3.3%	u
CCOC(=O)c1c(NC(=O)CCCC(=O)O)sc2c1CCC2	9.3%	5.1%	-10.2%	23.3%	-9.2%	7.1%	x	x	x	x
COc1ccc(-c2nc3ccccc3n3c(-c4ccccc4)c4c(=O)n(C)c(=O)n(C)c4c23)cc1	-18.7%	7.0%	x	x	22.4%	36.4%	x	x	x	x
Brc1cccc[n+]1CCCCCC[n+]1ccccc1Br	x	7.3%	x	x	x	u	x	x	x	x
Cc1sc2ncnc(NCC(O)c3ccc([N+](=O)[O-])cc3)c2c1C (stereo not drawn)	-2.7%	-2.7%	-16.9%	3.6%	2.1%	20.9%	x	x	x	x
O=[N+]([O-])c1c(Nc2ccccc2O)cc(Cl)c2nonc12	44.7µM*	-1.0%	2.99µM*	-63.6%	0.0%	0.708µM*	4.23*	u	4.61µM*	13µM*
CCOC(=O)CNCCC(=O)c1ccc(Br)cc1	50.1µM*	-3.2%	11.9µM*	-12.5%	-1.3%	0.282µM*	21.2*	22.4µM*	u	u
COc1cc2c(cc1OC)-c1cc3nc4ccccc4nc3n1C(C)(C)C2	7.08µM*	x	x	u	x	x	20*	u	u	-8.2%	USP1 UbRho=46.9µM*
O=C1Nc2ccc(Br)cc2/C1=C/C(=O)c1ccc2c(c1)OCO2	39.8µM*	-5.1%	u	56.2µM*	u	-13.3%	u	u	u	u
O=C(NCc1cccnc1)c1cc(C2CCCCN2S(=O)(=O)Cc2ccccc2)on1 (stereo not drawn)	x	x	-15.0%	x	x	x	x	x	x	x
CCCc1c(OCCCOc2ccc(OCC(=O)O)cc2)ccc(C(C)=O)c1O	50.1µM*	2.6%[57.1 µM]	u	x	-5.5%	9.4%[57.1 µM]	x	x	x	x	USP1 UbRho=u
O=C(NC12CC3CC(CC(C3)C1)C2)c1cc([N+](=O)[O-])ccc1N1CCOCC1	-5.0%	-0.1%	-14.2%	-6.9%	0.0%	8.3%	x	x	x	x
CNc1ccc(C=C2c3ccccc3-c3ccccc32)cc1	x	-5.0%	x	x	x	-4.6%	x	x	x	x
O=C(CSc1nc2c([nH]c3ccccc32)c(=O)n1-c1ccc(Cl)cc1)N1CCOCC1	4.5%	5.3%[57.1 µM]	x	x	15.4%	7.6%[57.1 µM]	x	x	x	x
O=C(O)c1ccc2c(c1)C(=O)N([C@H](Cc1ccc3ccccc3c1)C(=O)O)C2=O	x	x	x	-11.8%	x	x	x	x	x	x
Cc1ccccc1C(=O)Oc1ccc(Cl)cc1C(=S)N1CCOCC1	-7.1%	-3.8%	-0.4%	-0.7%	2.6%	1.0%	x	x	x	x
O=C(CSC1=NS(=O)(=O)c2ccccc21)Nc1ccccc1	15.8µM*	6.0%[57.1 µM]	10.6µM*	12.6µM*	13.5%	7.94µM*	10.6*	-18.4%	-6.0%	-14.0%
COC(=O)/C=c1/sc2nc3ccccc3n2c1=O	u	-1.2%[57.1 µM]	2.67µM*	11.2µM*	8.5%	-14.3%[57.1 µM]	3.16*	2.82µM*	5.7%	5.0%
CCN(CC)c1nc(N)c2c(N)nc3c(c2c1C#N)CC(c1ccccc1)O3 (stereo not drawn)	26.1%	37.9%	2.0%	-9.3%	-2.0%	-3.0%	x	x	x	x
COc1ccc(NC2=CC(=O)CC(C)(C)C2)cc1	-10.4%	-7.4%	-8.3%	3.0%	-1.4%	-0.6%	x	x	x	x
ClC(Cl)(c1nnnn1-c1ccccc1)c1nnnn1-c1ccccc1	3.55µM*	-20.1%	1.89µM*	2.82µM*	5.2%	u	3.36*	u	u	16.4µM*
